Source: PubChem (National Center for Advancing Translational Sciences (NCATS))
ATXN2 expr inh: inhibitors of ATXN2 expression; 360,000 compounds, 0.72% hits; AID 1745845; HEK-293 ATXN2-luciferase reporter, luminescence, 24 h; Potency, µM (highest dose often 57 µM), inactives show at the highest dose activity change, negative = inhibition, most hits filed as inhibitors; note: potency is the fitted concentration of half-maximal effect; % is set by controls: 0 for no effect and ±100 for the full control effect; nearly all actives have a fitted effect of over 55% in size
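ATXN2-luciferase reporter cells (luciferase flanked by upstream and downstream ATXN2 gene portions) were treated 24 h at 37 °C with compounds at up to 57 uM. SteadyGlo luminescence gave expression; GF-AFC fluorescence gave viability.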
ATXN viability: reduces viability in counter-screen for ATXN expression inhibitors. Potency, µM (titrated, usually from 56.7 µM), usual class: cytotoxic. 400,000 compounds, 0.49% hits. S2 cells (HEK-293 line with an ATXN2-luciferase reporter) viability, CellTiter-Fluor protease fluorescence, 24 h. AID 651635; note: potency is the fitted concentration of half-maximal effect; nearly all actives have a fitted effect of over 40% in size
SW480 rerep: induces DNA re-replication in SW480 colon adenocarcinoma cells | SW480 DNA re-replication, Hoechst DNA content imaging, 48 h | AID 624297 | 340,000 compounds, 1.8% hits | Potency, µM (highest dose often 46.1 µM), for inactives: at the highest dose re-replication activation, actives largely listed as activators; note: potency is the fitted concentration of half-maximal effect; % of control where 0% means no effect; nearly all actives have a fitted effect of over 55% in size
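Readout is total intensity of Hoechst-stained nuclei, excited at 405 nm and collected at 500-530 nm. Compound treatment lasted 48 hr at 37 C in 5% CO2 before staining.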
PINK1 expr mod: changes PINK1 expression; AID 624263; 410,000 compounds, 0.2% hits; PINK1 immunofluorescence, high-content cytometry, 24 h; Potency, µM (titrated, usually from 76.6 µM), for inactives: at the highest dose activation (PINK1 increase), most hits filed as activators; active = well fitted activation curve with a large enough effect; inconclusive = small, poorly fitted or top-dose-only effect; cell line not stated here; note: potency is the fitted concentration of half-maximal effect; % of control where 0% means no effect; nearly all actives have a fitted effect of over 65% in size
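Cells are seeded, rested 12 hours, then given compound at five concentrations or DMSO for 24 hours. After fixation, blocking and antibody staining, PINK1 amount and mitochondrial localization are scored; CCCP serves as control.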
MCF10A rerep: inducers of DNA re-replication in MCF 10A breast cells. MCF 10A DNA re-replication, Hoechst nuclear intensity, 48 h. Potency, µM (doses to about 46.1 µM), without a hit: at the highest dose activity, positive = re-replication, usual class: activators. 350,000 compounds, 2.9% hits. AID 624296; note: potency is the fitted concentration of half-maximal effect; % of control where 0% means no effect; nearly all actives have a fitted effect of over 50% in size
IL1B secr inh: inhibitors of inflammasome signaling (IL-1 beta secretion). THP-1 LPS/ATP IL-1B secretion, AlphaLISA, 16 h; stronger effect = lower value. 360,000 compounds, 4.7% hits. activity change, % at 57.5 µM; in the data active = activity change below about -50%; inconclusive = mostly about -30% to -49%; note: % is set by controls: 0 for no effect and ±100 for the full control effect
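Secreted IL-1B measured by AlphaLISA bead assay after 16 h compound exposure of THP-1 cells; compounds (final up to 57.5 uM) added 1 h before LPS (250 ng/mL) and ATP (1.25 mM) stimulation; lower signal means less secretion.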
Active calls of the source: *; i = inactive; ? = inconclusive; . = not tested or not shown; [ ] = remark or other dose. Compounds with a hit are over-represented: about 7.1% of the library has one in this group of screens. Unless noted, calls come from the whole dose curve; as a rule, active = well fitted curve in the direction sought with a large enough effect; inconclusive = small, poorly fitted or top-dose-only effect, or another doubt; inactive = no such curve, though single readings can be large; an effect the other way counts as inactive or inconclusive.

SMILES	ATXN2 expr inh	ATXN viability	SW480 rerep	PINK1 expr mod	MCF10A rerep	IL1B secr inh
Cn1nnnc1Sc1ncnc2scc(-c3ccc(Cl)cc3)c12	14µM*	11µM*	15%	-2%	8%	.
CCC1CN(CCC(=O)N2CCN(c3ncccn3)CC2)Cc2cc(OC)ccc2O1 (centres undefined)	.	i	.	0%	.	.
CCOC(=O)C1CCCN(C(=O)c2cc3c(Cl)nc4ccccc4c3s2)C1 (centres undefined)	14µM*	?	.	1%	.	.
O=C(NCc1ccccc1)c1cccc(COc2cc(Cl)ccc2Cl)c1	16%	i	?	5%	27%	-9
CCC(=O)N1c2ccc(S(=O)(=O)NCc3ccc(F)cc3)cc2CC1C (centres undefined)	-10%	i	.	0%	.	.
COc1ccc2[nH]c3c(c2c1)CCN1C(=O)C(CC(=O)NC/C=C(\C)CCC=C(C)C)C[C@H](C(=O)N(C(C)C)C(C)C)[C@@]31C (some centres undefined)	2%	i	?	22%	15µM*	-64*
CN1CCN(C(=O)CCN2C(=O)/C(=C\c3ccc(Cl)cc3Cl)SC2=S)CC1	3%	?	?	1%	?	-85*
COc1ccc(OC)c(-c2nc3c(C#N)c[nH]n3c2NC2CCCCC2)c1	6%	i	.	1%	.	.
Cc1[nH]c2ccccc2c1C(=O)CSc1nc2ccccc2c(=O)n1CCCN1CCOCC1	?	?	4%	4%	15µM*	?
COC(=O)c1nn(-c2c(C)n(C)n(-c3ccccc3)c2=O)cc1O	1%	i	5%	2%[38.3 µM]	4.1µM*	1
Cc1ccc(-n2ncc3c(NNC(=O)Cc4ccccc4)ncnc32)cc1	6%	i	-17%	11%	23µM*	0
CCOc1ccc(OCC)c(NC(=O)CN(C)S(=O)(=O)c2ccc3nc(C)sc3c2)c1	-16%	i	-1%	-2%	21µM*	-50*
O=C(CSc1nc(-c2ccccc2)cc(C(F)(F)F)n1)NCc1cccs1	-12%	i	2%	7%	6.5µM*	-5
COc1ccc(-c2cn(CCO)c(-c3ccncc3)n2)cc1	5%	i	1%	2%	9%	36
Fc1ccc(N/N=C2/CC(c3ccccc3)Oc3ccccc32)c(F)c1 (centres undefined)	18%	i	0%	12%	?	-52*
N#CC(C(=O)Nc1cccc(Cl)c1)=C1Nc2ccccc2N1	?	?	-2%	8%	?	-9
Cc1ccc(C)c(CN2CCC(CNC(=O)C(CC(C)C)N3Cc4ccccc4C3=O)CC2)c1 (centres undefined)	.	.	.	1%	.	.
CCSc1nc2ccccc2n1C(=O)/C=C\c1ccc(OC)c(OC)c1	13µM*	?	8.2µM*	-1%	4.1µM*	-97*
CN(C)CCCNC(=O)/C(=C\C=C\c1ccccc1)NC(=O)c1ccc([N+](=O)[O-])cc1	-37%	i	?	9%	6%	-57*
COc1ccc(NC(=O)c2cccc(-n3c(C)ccc3C)c2)c(OC)c1	-20%	?	?	2%	?	-61*
Cc1ccoc1C(=O)NCCNc1ccc(Cl)cc1[N+](=O)[O-]	29%	i	-6%	0%	0%	-59*
c1ccc(-c2csc3ncnc(NCCCN4CCOCC4)c23)cc1	0%	i	-3%	0%	0%	-16
CCN(CC)CCN(C(=O)c1ccc2c(c1)CCCC2)c1nc2ccc(OC)cc2s1	-24%	i	0%	?	?	4
C=CCOc1ccc(/C=C2\SC(=S)N(N3CCOCC3)C2=O)cc1	0%	?	5.8µM*	0%	-3%	7
Clc1cncc(Cl)c1NNc1c2ccccc2nc2ccccc12	?	?	8%	4%	8%	19
SMILES	ATXN2 expr inh	ATXN viability	SW480 rerep	PINK1 expr mod	MCF10A rerep	IL1B secr inh
O=C(COc1ccc(F)cc1Cl)Nc1cc(S(=O)(=O)N2CCOCC2)ccc1N1CCCCC1	1%	i	26%	-1%	?	-51*
O=C(NCCc1nc2ccccc2[nH]1)/C(=C/c1ccc2c(c1)OCO2)NC(=O)c1ccccc1Cl	1%	i	5%	0%	3%	-84*
O=C(/C=C/c1ccc(Cl)cc1)NC(=S)Nc1ccc(CN2CCOCC2)cc1	-23%[11.3 µM]	i	22%	8%	21µM*	-10
CCc1ccc(N(C(=O)c2snc(C(N)=O)c2N)C(C(=O)NC2CCCC2)c2ccco2)cc1 (centres undefined)	-29%	i	?	-1%	6.5µM*	-64*
COc1cc(NC(=O)c2cc(-c3cccc(Cl)c3)on2)c(OC)cc1Cl	-6%	i	.	1%	.	.
C[n+]1c(-c2ccccc2)cc2c(=Cc3ccccc3)c3ccccc3n21	9.5µM*	.	?	?	21µM*	-100*
CC(=O)N1CC(=O)N=C1SCC(=O)Nc1nc(-c2ccccc2)c(-c2ccccc2)s1	-13%	i	2%	4%	21µM*	-77*
NC(=O)c1nsc(C(=O)N(CC(=O)NC2CCCC2)c2cccc(C(F)(F)F)c2)c1N	-5%	i	?	8%	15µM*	-13
C/C(=N/NC(=O)c1ccc(C)s1)c1cccc(NC(=O)COc2ccc(Cl)cc2Cl)c1	0%	i	?	1%	9.2µM*	0
COc1ccccc1OCC(=O)Nc1oc(-c2ccccc2)c(-c2ccccc2)c1C#N	-5%	i	-7%	13%	?	6
O=C(Cn1c(=O)n(Cc2ccco2)c(=O)c2ccccc21)Nc1cccc(F)c1	-1%	i	.	1%	.	.
CCCCCN(C(=O)CCC(=O)OCC(=O)N(C)c1ccccc1)c1c(N)n(CCCC)c(=O)[nH]c1=O	-5%	i	-1%	0%	0%	-5
CCOC(=O)c1c(CSc2cccs2)n(C)c2cc(Br)c(O)c(CN(C)C)c12	-32%	i	5%	-1%	5%	-54*
O=S(c1ccc2ccccc2c1)c1cnns1 (centres undefined)	-6%	i	?	-1%	13µM*	-111*
O=C(NCc1ccco1)c1ccc(COc2ccccc2Cl)cc1	8%	i	7%	1%	?	-57*
NS(=O)(=O)c1ccc(NC(=O)c2ccc3c(c2)OCO3)cc1	2%	i	-2%	7%	-1%	56
COc1ccc(-c2cc(C(F)(F)F)nc(SCC(=O)NCc3cccs3)n2)cc1	-22%	?	-7%	?	22%	20
Cc1cccc(-n2ncc3c(NCc4ccco4)ncnc32)c1	46%	i	?	13%	16µM*	-9
Cc1ccc2oc(=O)c3cnn(CC(=O)N4CCN(c5cccc(C(F)(F)F)c5)CC4)c3c2c1	.	.	.	1%	.	.
COc1ccc(OC)c(-c2cc(Cl)c3c(c2)CC(CNC(=O)c2coc4c2C(=O)CCC4)O3)c1 (centres undefined)	.	i	.	-1%	.	.
